Our source for the growth values is PubChem BioAssay (NCI).

Test systems include SR leukemia; RPMI-8226 leukemia; OVCAR-8 ovarian; OVCAR-5 ovarian; OVCAR-4 ovarian; SK-OV-3 ovarian; IGROV1 ovarian; OVCAR-3 ovarian; HS 578T breast; NCI/ADR-RES ovarian; T-47D breast; BT-549 breast; MDA-MB-435 melanoma; SW-620 colon; MCF7 breast; HCT-116 colon; HCC-2998 colon; KM12 colon.
Assay in all cases: NCI-60 one-dose screen, 48 h (100 = growth as untreated, 0 = no growth, -100 = all killed)
Details in all cases: 10 µM unless noted

This is part of a sample that, as a whole, favours compounds with a hit. Of some 83,000 tested, about 20% had one in any assay.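 Percent growth is the endpoint: 0 to 100 indicates growth inhibition (40 means 60% inhibition), 0 means no net growth, and negative values indicate cell death.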 A number with no mark means an inactive call. Active and inactive are the calls of the source. The calls were made as follows: active = growth percent below 10; inactive = the rest.

With `Cc1ccc(Cc2cnc(NC(=O)/C=C/c3cccc(C)c3)s2)cc1`, the growth in the test on SR leukemia was 13.2%; with RPMI-8226 leukemia, 3.37% (active); in the test with OVCAR-8 ovarian, 21%; in the test on OVCAR-5 ovarian, 20.9%; with OVCAR-4 ovarian, 12.9%; in the test on SK-OV-3 ovarian, 15.7%. Moreover, the growth was 18.3% in the test on IGROV1 ovarian; -41.4% (active) with OVCAR-3 ovarian; 6.83% (active) in the test on HS 578T breast; -36.5% (active) in the test with NCI/ADR-RES ovarian; 39.8% with T-47D breast; -5.4% (active) in the test on BT-549 breast. Further, the growth was -44.7% (active) in the test on MDA-MB-435 melanoma; 17% in the test on SW-620 colon; 14.6% with MCF7 breast; 2.53% (active) with HCT-116 colon; 12.4% in the test on HCC-2998 colon; 16.1% in the test with KM12 colon.
Regarding `COc1cc(/C=N/Nc2ncnc3c2c(C)nn3-c2ccc(F)cc2)ccc1O`, the growth in the test on SR leukemia was 77%; in the test with RPMI-8226 leukemia, 92.5%; in the test with OVCAR-8 ovarian it was 96.4%; in the test on OVCAR-5 ovarian it was 131%; with OVCAR-4 ovarian it was 90.3%; in the test with SK-OV-3 ovarian, 99.2%. Also, the growth in the test on IGROV1 ovarian is 79.5%; in the test with OVCAR-3 ovarian, 75.8%; in the test on HS 578T breast, 99.1%; with NCI/ADR-RES ovarian it was 95.7%; in the test on T-47D breast, 79.8%; in the test with BT-549 breast, 90.4%. Besides, the growth in the test with MDA-MB-435 melanoma was 95.4%; in the test with SW-620 colon, 131%; in the test on MCF7 breast, 85.3%; with HCT-116 colon it was 105%; in the test with HCC-2998 colon, 99.7%; in the test with KM12 colon, 71.9%.
Consider `Oc1cccc2ccc(N/N=C/c3cc(CN4CCCCC4)c(O)c4ncccc34)nc12`, for which the growth in the test on SR leukemia is -12.7% (active); in the test on RPMI-8226 leukemia it was 0.883% (active); in the test with OVCAR-8 ovarian, 8.27% (active); in the test with OVCAR-5 ovarian it was 36.4%; in the test with OVCAR-4 ovarian it was 8.09% (active); with SK-OV-3 ovarian, -30.5% (active). The growth is 14.3% with IGROV1 ovarian; 7.62% (active) in the test on OVCAR-3 ovarian; 17.1% in the test on HS 578T breast; 8.58% (active) in the test on NCI/ADR-RES ovarian; 25.3% with T-47D breast; 11.1% in the test on BT-549 breast. Moreover, the growth is 20.2% in the test with MDA-MB-435 melanoma; 16% with SW-620 colon; 10.3% in the test on MCF7 breast; 1.57% (active) with HCT-116 colon; 5.61% (active) in the test with HCC-2998 colon; 9.18% (active) in the test with KM12 colon.
With `CC(C)(C)c1nc(-c2ccc(O)c(O)c2)cs1`, the growth is 26.9% in the test on SR leukemia; 39.2% with RPMI-8226 leukemia; 60.9% in the test on OVCAR-8 ovarian; 91% with OVCAR-5 ovarian; 76.2% with OVCAR-4 ovarian; 90.6% with SK-OV-3 ovarian. Moreover, the growth in the test on IGROV1 ovarian is 43.8%; with OVCAR-3 ovarian, 61.2%; in the test on HS 578T breast it was 85.9%; in the test on NCI/ADR-RES ovarian, 35.5%; in the test on T-47D breast, 61.6%; in the test on BT-549 breast, 63.3%. The growth is 36.6% in the test on MDA-MB-435 melanoma; 28.6% in the test with SW-620 colon; 83% with MCF7 breast; 48.8% in the test with HCT-116 colon; 86.1% in the test with HCC-2998 colon; 76.7% with KM12 colon.
Take `C=C1C(=O)O[C@H]2[C@H]1CC/C(Cn1cc(-c3ccc(OC)cc3)nn1)=C\CC[C@@]1(C)O[C@@H]21`: the growth with SR leukemia was -10.8% (active); with RPMI-8226 leukemia, -33.3% (active); with OVCAR-8 ovarian it was -51% (active); in the test on OVCAR-5 ovarian, 17.2%; in the test with OVCAR-4 ovarian, 27.4%; in the test with SK-OV-3 ovarian, 120%. Besides, the growth is -51.1% (active) with IGROV1 ovarian; -83.9% (active) in the test on OVCAR-3 ovarian; 75.6% in the test with HS 578T breast; 24.7% in the test on NCI/ADR-RES ovarian; -71% (active) in the test with T-47D breast; 50% in the test on BT-549 breast. Besides, the growth is -26.9% (active) in the test on MDA-MB-435 melanoma; -50.2% (active) with SW-620 colon; -41.3% (active) with MCF7 breast; -83.6% (active) with HCT-116 colon; 2.05% (active) with HCC-2998 colon; 65.5% in the test on KM12 colon.
In the case of `CN1CCN(CCOc2ccc(-c3cnc4c(-c5ccccc5F)cnn4c3)cc2)CC1`, the growth is -12.6% (active) with SR leukemia; -9.99% (active) in the test on RPMI-8226 leukemia; 40.7% with OVCAR-8 ovarian; 80.4% in the test with OVCAR-5 ovarian; 63.6% with OVCAR-4 ovarian; 94.2% in the test with SK-OV-3 ovarian. Besides, the growth was 57.3% in the test on IGROV1 ovarian; 20.3% with OVCAR-3 ovarian; 76.9% in the test with HS 578T breast; 48.8% with NCI/ADR-RES ovarian; 23% in the test with T-47D breast; 69.9% with BT-549 breast. In addition, the growth in the test with MDA-MB-435 melanoma was -29.2% (active); in the test on SW-620 colon, -73.8% (active); in the test with MCF7 breast, 19.2%; with HCT-116 colon, 3.73% (active); with HCC-2998 colon it was 22.4%; in the test with KM12 colon, 9.44% (active).
`COC(=O)C(N)CSC(c1ccccc1)(c1ccccc1)c1ccccc1` (centres undefined): the growth in the test with SR leukemia was 7.6% (active); in the test with RPMI-8226 leukemia, 30.9%; in the test with OVCAR-8 ovarian, 36.8%; in the test with OVCAR-5 ovarian, 33.3%; with OVCAR-4 ovarian it was 79.8%; in the test with SK-OV-3 ovarian, 19.4%. Also, the growth is 28.6% in the test on IGROV1 ovarian; 20.7% in the test on OVCAR-3 ovarian; 21.5% in the test with HS 578T breast; 68.4% with NCI/ADR-RES ovarian; 23.9% in the test on T-47D breast; 54.6% in the test on BT-549 breast. Moreover, the growth in the test with MDA-MB-435 melanoma was -58.7% (active); in the test with SW-620 colon, 21.1%; in the test with MCF7 breast, 13.1%; in the test with HCT-116 colon, 15.7%; in the test on HCC-2998 colon, 12.9%; in the test with KM12 colon it was 17.6%.
Regarding `Cc1cc(N(CCCNc2ccnc3cc(Cl)ccc23)Cc2ccco2)nc(N2CCOCC2)n1`, the growth in the test with SR leukemia was 8.63% (active); in the test on RPMI-8226 leukemia, 35.1%; with OVCAR-8 ovarian, 80.4%; in the test with OVCAR-5 ovarian it was 79%; in the test on OVCAR-4 ovarian, 65.7%; in the test on SK-OV-3 ovarian it was 78.6%. Further, the growth in the test on IGROV1 ovarian is 45.2%; with OVCAR-3 ovarian, 72.4%; in the test with HS 578T breast, 77.5%; with NCI/ADR-RES ovarian it was 67.4%; with T-47D breast, 88.5%; in the test with BT-549 breast it was 58.4%. In addition, the growth in the test with MDA-MB-435 melanoma is 62.9%; in the test on SW-620 colon, 63.3%; with MCF7 breast it was 63.4%; in the test on HCT-116 colon, 43.8%; in the test on HCC-2998 colon it was 87.4%; in the test with KM12 colon, 79.3%.
